NS1 inh: blocks influenza NS1 protein function | Potency, µM (doses to about 46.1 µM) | actives 0.4% (n = 270,000); calls by dose curve; further: actives are rising curves; nearly all actives have a fitted effect of over 50% in size
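In this qHTS, NS1 from influenza A is expressed in budding yeast, where it slows growth. Cells are switched from glucose to 2% galactose medium (pH 6.0, -URA), treated with compound, and growth recovery is read at OD600.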
Cruzain Triton: blocks cruzain activity in presence of Triton detergent; P25779; purified cruzain, Z-FR-AMC fluorescence, 0.01% Triton; Potency, µM, most hits filed as inhibitors; actives 0.43% (n = 200,000); AID 1478; further: nearly all actives have a fitted effect of over 40% in size
Target sequence (P25779 123-467 limits assumed): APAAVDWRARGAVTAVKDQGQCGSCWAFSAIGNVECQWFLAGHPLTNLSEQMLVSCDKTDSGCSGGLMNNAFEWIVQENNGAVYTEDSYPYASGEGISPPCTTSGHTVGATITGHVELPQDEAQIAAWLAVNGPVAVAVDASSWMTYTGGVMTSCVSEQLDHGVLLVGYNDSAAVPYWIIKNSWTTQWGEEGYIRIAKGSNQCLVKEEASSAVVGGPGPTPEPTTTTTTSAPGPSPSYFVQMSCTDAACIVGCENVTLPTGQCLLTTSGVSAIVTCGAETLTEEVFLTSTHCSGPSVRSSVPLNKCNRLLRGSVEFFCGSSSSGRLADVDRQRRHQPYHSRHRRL
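Steps: dispense cruzain (1.5 nM final) in acetate buffer pH 5.5 with DTT and 0.01% Triton X-100; pin-transfer compounds; incubate 15 min RT; add Z-FR-AMC (2 uM final); read fluorescence every 30 s, using the 60 s intensity change.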
Cruzain inh noDet: inhibitors of Trypanosoma cruzi cruzain without detergent. P25779. purified cruzain, Z-FR-AMC fluorescence, no detergent. Potency, µM, most hits filed as inhibitors. actives 2.3% (n = 200,000). AID 1476; further: nearly all actives have a fitted effect of over 40% in size
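Purified cruzain at 1.5 nM, pre-incubated 15 min with compound at room temperature in 100 mM sodium acetate pH 5.5, 5 mM DTT, 0.00005% Triton X-100. Reaction started with 2 uM Z-FR-AMC; AMC fluorescence increase over 60 s gives rate.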
Large screens that a line does not name were inactive; ! = a repeat was not active. The entries come from a sample that favours hits as a whole. Unless noted, the call rests on the fitted dose curve; in most records, active means well fitted curve in the direction sought with a large enough effect; inconclusive means small, poorly fitted or top-dose-only effect, or another doubt; inactive means no such curve, though single readings can be large; an effect the other way counts as inactive or inconclusive.

CCCOc1cccc(C(=O)N(Cc2cc(OC)c(OC)c(OC)c2)C2CCS(=O)(=O)C2)c1 (stereo not given)	none (no result: NS1 inh)
COc1ccc(OC(=O)c2nc(SCc3ccccc3C)ncc2Cl)cc1	Cruzain inh noDet inconclusive (no result: NS1 inh)
CCCCCc1c2c(cc(O)c1C(=O)O)OC(=O)c1cc(C(=O)CCCC)c(OC)cc1O2	Cruzain Triton 17.8µM, Cruzain inh noDet inconclusive (no result: NS1 inh)
COc1ccc2c(c1)C(c1ccccc1C)CC(=O)O2 (stereo not given)	none (no result: NS1 inh)
Cc1cccc([N+](=O)[O-])c1C	none (no result: NS1 inh)
CCc1cc2c(N=Nc3c(O)[nH]c4ccccc34)ncnc2s1	none
CC(C)c1cccc(C(C)C)c1NC(=O)c1ccc(OCC(=O)NCc2ccccc2)cc1	Cruzain inh noDet 7.94µM
Cc1ccc(C)c(CS(=O)(=O)c2cn(CC(=O)N(C(C)C)C(C)C)c3ccccc23)c1	none (no result: NS1 inh)
CCC(=O)N1CCc2cc(Br)cc(S(=O)(=O)CCC(=O)N(CC)Cc3ccccc3)c21	none (no result: NS1 inh)
COc1cc(NS(=O)(=O)c2ccc(NC(=S)NC(=O)c3cccs3)cc2)nc(OC)n1	NS1 inh inconclusive
COC(=O)c1ccc(/C=N/Nc2nc(-c3ccc(C)cc3)cs2)cc1	Cruzain inh noDet 13µM
COc1cc2c(cc1NC(=S)Nc1cccc(C(F)(F)F)c1)oc1ccccc12	Cruzain inh noDet 15.8µM
CC1CCCc2sc3nc(SCC(=O)c4ccc(Br)cc4)nc(N)c3c21 (stereo not given)	Cruzain inh noDet 10µM (no result: NS1 inh)
O=C(NCc1cc(F)cc2c1OCCO2)[C@H]1C[C@@H]1[C@H](NP(=O)(c1ccccc1)c1ccccc1)c1ccccc1	none (no result: NS1 inh)
Cc1ccc(/C=C2/NC(=O)N(Cc3ccccc3)C2=O)s1	NS1 inh 3.98µM
Cc1sc(N/N=C/c2cccnc2)nc1-c1ccc(Cl)cc1	Cruzain inh noDet 16µM
CC1(C)N=C(N)NC(Nc2cccc(Br)c2)=N1	none
CC(=O)OCC(=O)[C@]12OC(C)(C)O[C@@H]1C[C@H]1[C@H]3CC=C4C[C@@H](O)CC[C@]4(C)[C@H]3CC[C@]12C	none
Cc1cccc(NC(=O)CN2C(=O)COc3ccc(S(=O)(=O)Nc4ccccc4)cc32)c1C	Cruzain inh noDet inconclusive (no result: NS1 inh)
CCOc1cc(C(=O)Nc2ccc(-c3nc4ccccc4s3)cc2Cl)cc(OCC)c1OCC	none (no result: NS1 inh)
CCC1CCc2nc3sc(C(=O)Nc4cccc(C(F)(F)F)c4)c(N)c3cc2C1 (stereo not given)	none (no result: NS1 inh)
CC1CCN(S(=O)(=O)c2ccc3c(c2)c(=O)c(C(=O)NCCc2ccccc2)cn3C)CC1	none (no result: NS1 inh)
Cc1ccc(N2C(=O)NC(=O)/C(=C/C=C/c3ccco3)C2=O)cc1	none
COc1ccc(NC(=O)c2ccc3c(c2)N(Cc2cccc(Cl)c2)C(=O)c2ccccc2S3=O)cc1Cl (stereo not given)	Cruzain inh noDet inconclusive (no result: NS1 inh)
O=C(N/N=C/c1ccc2ccccc2c1)c1ccc(COc2ccc3c(c2)CCC3)o1	Cruzain inh noDet 20µM
CSc1cccc(NC(=O)C2CCN(S(=O)(=O)c3ccc4[nH]c5c(c4c3)CCCCC5)CC2)c1	Cruzain inh noDet 13µM (no result: NS1 inh)
Cc1cccc(NC(=O)CSc2cn(CC(=O)N3CCCCCC3)c3ccccc23)c1	none (no result: NS1 inh)
COc1ccc(-n2nnnc2SCC(=O)c2ccc3c(c2)OCCO3)c(OC)c1	Cruzain inh noDet inconclusive
N#Cc1ccsc1NC(=O)CSc1ncnc2ccccc12	Cruzain inh noDet 15.8µM
O=C(Cc1ccc(Cl)cc1)Nc1ccc(NC(=O)c2ccccc2)cc1	Cruzain inh noDet 25.1µM
O=C(N/N=C/C=C\c1ccccc1[N+](=O)[O-])c1ccccn1	none
Cc1noc(C)c1C(=O)N1CCC2(CC1)CN(c1cccc(-c3ccccc3)c1)C2	Cruzain inh noDet inconclusive (no result: NS1 inh)
O=C(COc1ccccc1)N(Cc1ccccc1)c1nc(-c2ccccc2)cs1	Cruzain inh noDet inconclusive
Cc1ccc(-n2c(O)c(C=Nc3ccc4c(c3)OCO4)c3ccccc3c2=O)cc1C	Cruzain inh noDet 10µM
O=C(COC(=O)CNC(=O)C1CCCCC1)Nc1ccc(Cl)cn1	Cruzain Triton 6.31µM, Cruzain inh noDet 6.31µM
O=c1c(O)c(-c2ccc(O)c(O)c2)oc2cc(O)cc(O)c12	Cruzain Triton inconclusive, Cruzain inh noDet 20µM!
O=C1OCCN1C(=O)[C@H]1[C@H](c2ccc([N+](=O)[O-])cc2)C(c2ccccc2)=NN1c1ccc(Br)cc1	Cruzain inh noDet 14.1µM (no result: NS1 inh)
Cc1c2cccc(Sc3ccccc3)c2c2c3c(cccc13)[S+](c1ccccc1)C2 (stereo not given)	Cruzain inh noDet 2.51µM
CCOc1ccc(C2C(C#N)=C(N)SC(N)=C2C#N)c(OCC)c1	none
Cc1ccc(C(=O)N/N=C/c2cn(Cc3ccccc3)c3ccccc23)cn1	none (no result: Cruzain Triton, Cruzain inh noDet)
Cc1ccc2oc(C(=O)Nc3sc4c(c3C(=O)NCc3ccccc3)CCCC4)cc(=O)c2c1	none (no result: NS1 inh)
O=C(Nc1ccc2nc(-c3ccco3)c(-c3ccco3)nc2c1)N1CCCCCC1	NS1 inh inconclusive, Cruzain Triton 14µM, Cruzain inh noDet 2µM
CCCn1cc(S(=O)(=O)c2ccc(OCC)cc2)c(=O)c2cc(C)ccc21	none (no result: NS1 inh)
Cc1ccc2ccc3cc(C(=O)Nc4ccc(C)c(F)c4)nc3c2[nH]1	Cruzain Triton 8.9µM, Cruzain inh noDet inconclusive (no result: NS1 inh)
O=[N+]([O-])c1ccc2c(c1)C(N1CCOCC1)/C(=C/COc1ccc3ccccc3c1Br)O2 (stereo not given)	NS1 inh inconclusive, Cruzain inh noDet 25.1µM
Cc1ccc2c(c1)N[C@H](c1ccc(C(=O)O)cc1)c1cccn1-2	none
C=CCOC(=O)N[C@H](c1ccccc1)C(C(C)=O)C(C)=O	none (no result: NS1 inh)
CC(C)(C)c1ccc(C2=NC(C)(C)N(CC(=O)Nc3ccc(F)c(F)c3)C2=O)cc1	none (no result: NS1 inh)
FC(F)(F)c1cccc(N2CCN(Cc3nnc(-c4ccc5c(c4)OCO5)o3)CC2)c1	Cruzain inh noDet inconclusive (no result: NS1 inh)
COc1cccc(NC(=O)C2CCN(S(=O)(=O)c3ccc4[nH]c(=O)ccc4c3)CC2)c1	none (no result: Cruzain Triton, Cruzain inh noDet)
O=C(CC1S/C(=N/N=C/c2cccs2)NC1=O)Nc1ccc(Cl)c(Cl)c1 (stereo not given)	Cruzain inh noDet 20µM
Cc1ccc(S(=O)(=O)NCC(c2ccc(N(C)C)cc2)N2CCc3ccccc32)cc1 (stereo not given)	none (no result: NS1 inh)
O=c1oc(-c2cccs2)nc2sc3c(c12)CCC3	Cruzain inh noDet 13µM
O=C(Nc1nc(-c2ccccc2)cs1)C1CCCCN1S(=O)(=O)c1ccc(Cl)cc1 (stereo not given)	Cruzain inh noDet inconclusive
COc1ccc2oc(=O)cc(CN3CCN(C(=O)c4ccccc4)CC3)c2c1	none (no result: NS1 inh)
COc1ccc(OC)c(S(=O)(=O)N2CC=C(c3c(C)n(CC(=O)N4CCCC4)c4ccccc34)CC2)c1	Cruzain inh noDet inconclusive (no result: NS1 inh)
CCOC(=O)COc1ccccc1-c1ccno1	Cruzain Triton inconclusive, Cruzain inh noDet 25µM
Cc1cc2c(c(=O)n1-c1ccccc1)C1O[C@](c3ccsc3)(Cc3ccccc31)O2	none (no result: Cruzain Triton, Cruzain inh noDet)
CC[C@H]1C(c2cccc(Cl)c2)=NN(c2ccccc2)[C@@H]1CO	none (no result: NS1 inh)
Cc1cccc(N2CCN(c3ccc(C(=O)O)cc3NC(=O)c3cccc(Cl)c3)CC2C)c1 (stereo not given)	Cruzain Triton inconclusive (no result: NS1 inh)
Cc1cn2c(=O)cc(COC(=O)c3ccc(NC(=O)c4ccc(C(C)(C)C)cc4)cc3)nc2s1	none (no result: NS1 inh)
CCCCCC(=O)Nc1nc(C)c(-c2csc(Nc3ccccc3OC)n2)s1	NS1 inh inconclusive, Cruzain inh noDet 12.6µM
CCOC(=O)c1cn(CC(=O)Nc2ccccc2C(=O)OCC)nn1	none
Cc1cccc(-n2cc(-c3ccc([N+](=O)[O-])cc3)[nH]c2=S)c1	Cruzain inh noDet inconclusive

From PubChem
